Experimental data: the supplement of paper PMC11732987, “Enantioselective OTUD7B fragment discovery through chemoproteomics screening and high-throughput optimisation” (Communications Chemistry, 2025)

How the values were obtained:
Assay in all cases: log2 ratio of Biotin-Ahx-Ub-VS probe labelling (fragment/DMSO); higher = less target engagement (more negative = stronger competition), active = hit call of the paper (q ≤ 0.05, log2 ratio ≤ -1)
Details in all cases: compound concentration: 200 uM; treatment time: 3 h
USP19 = molecular target: T1, USP19 (UniProt O94966)
T1 sequence (whole entry): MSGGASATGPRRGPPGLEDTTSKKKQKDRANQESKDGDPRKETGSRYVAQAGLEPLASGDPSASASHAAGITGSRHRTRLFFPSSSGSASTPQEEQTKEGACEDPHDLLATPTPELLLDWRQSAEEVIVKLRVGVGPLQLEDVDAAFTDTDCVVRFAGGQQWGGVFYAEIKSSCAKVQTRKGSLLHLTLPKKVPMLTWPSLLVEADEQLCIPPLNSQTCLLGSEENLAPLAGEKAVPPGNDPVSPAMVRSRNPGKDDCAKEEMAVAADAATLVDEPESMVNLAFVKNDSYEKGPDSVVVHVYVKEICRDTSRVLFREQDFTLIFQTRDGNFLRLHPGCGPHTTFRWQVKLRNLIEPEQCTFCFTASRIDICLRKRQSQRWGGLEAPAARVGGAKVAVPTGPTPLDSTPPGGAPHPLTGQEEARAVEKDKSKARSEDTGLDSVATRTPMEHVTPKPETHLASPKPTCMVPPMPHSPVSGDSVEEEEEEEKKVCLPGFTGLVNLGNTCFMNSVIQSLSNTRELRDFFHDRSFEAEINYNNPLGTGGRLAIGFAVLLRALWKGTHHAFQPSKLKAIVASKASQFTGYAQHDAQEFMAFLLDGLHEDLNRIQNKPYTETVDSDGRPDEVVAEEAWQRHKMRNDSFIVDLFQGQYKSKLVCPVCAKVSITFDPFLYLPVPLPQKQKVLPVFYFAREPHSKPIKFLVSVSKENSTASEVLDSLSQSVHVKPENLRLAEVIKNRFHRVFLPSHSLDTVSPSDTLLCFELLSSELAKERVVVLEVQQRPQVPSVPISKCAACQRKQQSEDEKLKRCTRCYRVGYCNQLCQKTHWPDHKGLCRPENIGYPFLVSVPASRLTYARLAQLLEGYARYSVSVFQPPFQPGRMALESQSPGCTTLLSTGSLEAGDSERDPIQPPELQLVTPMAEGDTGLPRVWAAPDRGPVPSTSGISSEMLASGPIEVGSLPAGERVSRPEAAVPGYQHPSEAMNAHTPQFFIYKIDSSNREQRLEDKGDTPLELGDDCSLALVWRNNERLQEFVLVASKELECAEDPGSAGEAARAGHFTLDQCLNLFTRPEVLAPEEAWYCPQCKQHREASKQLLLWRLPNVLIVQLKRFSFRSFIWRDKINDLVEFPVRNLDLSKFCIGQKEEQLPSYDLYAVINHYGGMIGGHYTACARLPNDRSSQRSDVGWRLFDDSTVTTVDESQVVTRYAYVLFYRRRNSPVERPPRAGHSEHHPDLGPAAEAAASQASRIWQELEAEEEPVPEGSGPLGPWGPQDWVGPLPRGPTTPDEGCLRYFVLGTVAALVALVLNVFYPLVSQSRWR
Procedure, shortened: (§1)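 Fragment (200 µM) or vehicle was incubated for 3 h with triplicate HEK293T lysate samples of 495 µg, which were then treated with Biotin-Ahx-Ub-VS at 0.5 µM final for 1 h. Labelled DUBs were enriched on NeutrAvidin, digested with LysC and trypsin, and analysed by diaPASEF LC-MS/MS. Values are average log2 fragment/vehicle ratios from an unpaired t-test on global-median-normalised Spectronaut label-free quantities, using proteins with ≥2 unique peptides.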

USP22 = molecular target: T2, USP22 (UniProt Q9UPT9)
T2 sequence (whole entry): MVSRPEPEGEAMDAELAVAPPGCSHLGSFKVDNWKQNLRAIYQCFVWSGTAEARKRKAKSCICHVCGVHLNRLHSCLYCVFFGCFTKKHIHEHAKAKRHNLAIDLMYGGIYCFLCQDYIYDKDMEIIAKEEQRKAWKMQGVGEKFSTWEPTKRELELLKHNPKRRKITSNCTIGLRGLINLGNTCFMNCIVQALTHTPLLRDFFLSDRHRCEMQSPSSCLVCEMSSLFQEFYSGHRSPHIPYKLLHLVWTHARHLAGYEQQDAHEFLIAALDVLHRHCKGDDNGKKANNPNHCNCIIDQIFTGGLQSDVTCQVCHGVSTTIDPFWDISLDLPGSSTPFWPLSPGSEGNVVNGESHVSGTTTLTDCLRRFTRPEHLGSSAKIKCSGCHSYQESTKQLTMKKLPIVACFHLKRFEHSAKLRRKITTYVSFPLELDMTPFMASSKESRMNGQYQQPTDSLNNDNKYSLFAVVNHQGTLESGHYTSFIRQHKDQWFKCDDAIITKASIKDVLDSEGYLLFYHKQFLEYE
Procedure, shortened: as §1

USP24 = USP24 (UniProt Q9UPU5)
USP24, sequence (Q9UPU5 whole entry): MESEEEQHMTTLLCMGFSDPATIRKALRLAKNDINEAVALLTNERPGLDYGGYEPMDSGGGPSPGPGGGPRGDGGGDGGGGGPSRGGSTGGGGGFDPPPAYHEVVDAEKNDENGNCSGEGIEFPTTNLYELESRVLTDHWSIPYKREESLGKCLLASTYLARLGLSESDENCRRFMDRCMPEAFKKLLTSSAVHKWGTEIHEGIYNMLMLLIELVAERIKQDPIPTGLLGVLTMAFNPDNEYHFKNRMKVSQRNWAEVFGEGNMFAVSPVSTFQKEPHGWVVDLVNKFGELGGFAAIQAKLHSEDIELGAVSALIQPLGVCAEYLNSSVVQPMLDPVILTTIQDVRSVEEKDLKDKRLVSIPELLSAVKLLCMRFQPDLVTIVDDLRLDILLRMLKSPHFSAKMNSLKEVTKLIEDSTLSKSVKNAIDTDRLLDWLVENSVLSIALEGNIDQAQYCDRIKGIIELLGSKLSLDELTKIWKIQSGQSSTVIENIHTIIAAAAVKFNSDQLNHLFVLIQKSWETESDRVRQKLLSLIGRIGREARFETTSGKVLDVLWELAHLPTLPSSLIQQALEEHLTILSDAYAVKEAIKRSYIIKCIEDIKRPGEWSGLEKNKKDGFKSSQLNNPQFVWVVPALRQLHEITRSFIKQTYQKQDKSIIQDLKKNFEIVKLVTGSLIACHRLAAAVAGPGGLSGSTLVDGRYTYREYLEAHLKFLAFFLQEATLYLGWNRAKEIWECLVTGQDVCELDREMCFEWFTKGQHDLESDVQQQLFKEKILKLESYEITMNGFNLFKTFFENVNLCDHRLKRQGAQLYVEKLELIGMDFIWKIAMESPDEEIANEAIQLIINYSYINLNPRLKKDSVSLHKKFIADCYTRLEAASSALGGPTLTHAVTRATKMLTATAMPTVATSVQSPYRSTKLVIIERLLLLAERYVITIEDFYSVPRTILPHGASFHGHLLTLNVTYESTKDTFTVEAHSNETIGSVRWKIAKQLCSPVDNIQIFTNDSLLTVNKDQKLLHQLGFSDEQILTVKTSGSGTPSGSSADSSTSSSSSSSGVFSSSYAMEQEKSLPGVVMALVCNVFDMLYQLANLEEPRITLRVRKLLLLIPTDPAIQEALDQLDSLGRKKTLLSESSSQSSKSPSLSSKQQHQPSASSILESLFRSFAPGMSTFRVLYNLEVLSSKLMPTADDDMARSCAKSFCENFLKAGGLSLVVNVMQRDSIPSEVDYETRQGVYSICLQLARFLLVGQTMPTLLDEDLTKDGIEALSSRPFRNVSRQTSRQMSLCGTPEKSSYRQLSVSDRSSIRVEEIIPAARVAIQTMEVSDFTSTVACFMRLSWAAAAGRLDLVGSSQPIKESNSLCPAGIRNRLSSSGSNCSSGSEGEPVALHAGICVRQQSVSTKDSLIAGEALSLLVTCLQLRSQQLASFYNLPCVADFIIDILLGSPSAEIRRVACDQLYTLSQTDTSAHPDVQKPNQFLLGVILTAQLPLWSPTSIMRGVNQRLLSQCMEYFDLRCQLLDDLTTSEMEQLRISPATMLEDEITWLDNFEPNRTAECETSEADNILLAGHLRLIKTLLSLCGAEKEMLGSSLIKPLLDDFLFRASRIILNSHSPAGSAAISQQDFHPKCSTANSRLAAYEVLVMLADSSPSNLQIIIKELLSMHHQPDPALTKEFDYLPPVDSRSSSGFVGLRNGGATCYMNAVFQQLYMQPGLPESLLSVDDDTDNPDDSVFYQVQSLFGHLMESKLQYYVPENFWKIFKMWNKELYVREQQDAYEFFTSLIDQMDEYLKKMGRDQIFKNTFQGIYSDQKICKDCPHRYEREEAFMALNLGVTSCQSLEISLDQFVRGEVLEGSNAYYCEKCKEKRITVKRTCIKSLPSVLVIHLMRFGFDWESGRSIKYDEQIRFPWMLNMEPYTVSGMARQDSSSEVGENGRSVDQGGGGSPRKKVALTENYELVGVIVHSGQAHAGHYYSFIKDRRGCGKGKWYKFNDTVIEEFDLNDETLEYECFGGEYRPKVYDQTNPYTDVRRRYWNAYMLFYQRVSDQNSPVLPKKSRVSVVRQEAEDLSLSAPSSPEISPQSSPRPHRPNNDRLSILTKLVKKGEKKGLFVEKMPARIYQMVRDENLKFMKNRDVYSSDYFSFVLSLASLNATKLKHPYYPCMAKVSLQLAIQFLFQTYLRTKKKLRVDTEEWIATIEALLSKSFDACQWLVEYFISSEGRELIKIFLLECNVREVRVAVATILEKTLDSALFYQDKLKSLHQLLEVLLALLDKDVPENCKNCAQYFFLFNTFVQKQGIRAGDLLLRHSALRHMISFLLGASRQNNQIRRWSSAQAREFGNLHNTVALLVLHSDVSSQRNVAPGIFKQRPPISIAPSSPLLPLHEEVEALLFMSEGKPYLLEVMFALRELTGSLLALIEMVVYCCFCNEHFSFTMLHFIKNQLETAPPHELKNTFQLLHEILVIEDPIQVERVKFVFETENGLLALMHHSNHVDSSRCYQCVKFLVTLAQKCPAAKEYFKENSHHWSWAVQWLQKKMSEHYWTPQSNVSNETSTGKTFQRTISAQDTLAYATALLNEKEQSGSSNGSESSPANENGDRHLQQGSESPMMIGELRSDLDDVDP
Procedure, shortened: as §1

USP25 = molecular target: T3, USP25 (UniProt Q9UHP3)
T3 sequence (whole entry): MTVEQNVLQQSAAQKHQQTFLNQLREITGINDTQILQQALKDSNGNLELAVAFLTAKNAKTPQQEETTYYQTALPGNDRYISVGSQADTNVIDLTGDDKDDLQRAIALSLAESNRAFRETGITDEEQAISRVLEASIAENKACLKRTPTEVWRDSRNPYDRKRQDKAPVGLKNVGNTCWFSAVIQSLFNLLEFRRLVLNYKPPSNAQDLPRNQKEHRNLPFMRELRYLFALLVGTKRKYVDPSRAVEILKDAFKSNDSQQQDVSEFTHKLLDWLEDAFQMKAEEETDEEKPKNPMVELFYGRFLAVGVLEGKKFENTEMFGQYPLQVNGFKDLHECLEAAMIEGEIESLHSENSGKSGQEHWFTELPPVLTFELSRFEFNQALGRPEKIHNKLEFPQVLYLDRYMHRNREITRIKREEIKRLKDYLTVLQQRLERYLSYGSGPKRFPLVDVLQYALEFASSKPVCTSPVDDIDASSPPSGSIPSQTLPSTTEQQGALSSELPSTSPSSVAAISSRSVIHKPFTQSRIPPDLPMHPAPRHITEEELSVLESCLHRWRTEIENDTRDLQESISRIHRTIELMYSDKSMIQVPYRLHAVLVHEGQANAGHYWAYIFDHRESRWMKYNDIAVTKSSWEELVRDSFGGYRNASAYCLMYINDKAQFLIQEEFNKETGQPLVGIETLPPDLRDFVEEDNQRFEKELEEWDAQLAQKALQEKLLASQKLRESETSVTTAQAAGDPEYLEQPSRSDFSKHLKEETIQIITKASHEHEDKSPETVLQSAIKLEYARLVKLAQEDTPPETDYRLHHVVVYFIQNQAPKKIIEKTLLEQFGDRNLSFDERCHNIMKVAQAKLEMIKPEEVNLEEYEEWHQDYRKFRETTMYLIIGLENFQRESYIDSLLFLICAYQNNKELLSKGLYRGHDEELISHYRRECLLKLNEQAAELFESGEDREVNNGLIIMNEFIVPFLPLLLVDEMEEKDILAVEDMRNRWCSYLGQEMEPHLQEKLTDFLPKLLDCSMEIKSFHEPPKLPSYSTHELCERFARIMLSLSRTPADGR
Procedure, shortened: as §1

USP28 = molecular target: T4, USP28 (UniProt Q96RU2)
T4 sequence (whole entry): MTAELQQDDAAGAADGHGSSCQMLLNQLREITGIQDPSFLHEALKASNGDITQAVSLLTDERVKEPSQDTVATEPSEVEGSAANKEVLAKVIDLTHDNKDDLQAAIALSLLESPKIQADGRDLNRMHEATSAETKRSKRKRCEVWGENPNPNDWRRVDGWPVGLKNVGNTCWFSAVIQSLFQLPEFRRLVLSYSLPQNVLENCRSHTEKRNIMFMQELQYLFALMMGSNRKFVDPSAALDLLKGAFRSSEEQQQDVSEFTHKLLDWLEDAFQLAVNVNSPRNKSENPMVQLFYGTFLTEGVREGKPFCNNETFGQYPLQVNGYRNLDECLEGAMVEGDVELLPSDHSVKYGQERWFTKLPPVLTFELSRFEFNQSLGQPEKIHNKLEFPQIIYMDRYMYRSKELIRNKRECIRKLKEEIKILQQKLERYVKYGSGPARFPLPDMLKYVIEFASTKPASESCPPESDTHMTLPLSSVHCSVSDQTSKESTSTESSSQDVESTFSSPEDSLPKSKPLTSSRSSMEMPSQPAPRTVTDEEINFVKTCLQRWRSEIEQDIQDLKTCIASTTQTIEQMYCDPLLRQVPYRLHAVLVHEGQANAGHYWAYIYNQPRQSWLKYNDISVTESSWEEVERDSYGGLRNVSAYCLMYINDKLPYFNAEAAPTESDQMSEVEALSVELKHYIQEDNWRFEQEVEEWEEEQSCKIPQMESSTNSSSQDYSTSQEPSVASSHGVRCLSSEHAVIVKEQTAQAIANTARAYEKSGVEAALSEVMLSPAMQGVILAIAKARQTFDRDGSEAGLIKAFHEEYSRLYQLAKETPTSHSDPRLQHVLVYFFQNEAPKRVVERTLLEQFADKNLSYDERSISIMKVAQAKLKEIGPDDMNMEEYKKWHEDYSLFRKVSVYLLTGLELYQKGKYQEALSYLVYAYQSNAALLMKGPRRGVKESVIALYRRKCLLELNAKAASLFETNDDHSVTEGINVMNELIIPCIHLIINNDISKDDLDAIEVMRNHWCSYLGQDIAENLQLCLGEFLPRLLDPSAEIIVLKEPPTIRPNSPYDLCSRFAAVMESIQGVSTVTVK
Procedure, shortened: as §1

Measured: log2 ratio of Biotin-Ahx-Ub-VS probe labelling

Cc1ccc(CN(C)C(=O)CCl)o1
inactive: USP19 -0.241 | USP22 -0.454 | USP24 -0.411 | USP25 -0.156 | USP28 -0.465
